Measured values: PubChem BioAssay
Calls of active or inactive are those of the source.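 Rule for the calls: active = calcium signal rise more than 3 SD above the low-dose agonist control mean, in both duplicate plates and the primary screen; inactive = the rest.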

Experiment: calcium flux enhancement in mu-opioid HEK293 cells, confirmation, counter-screen for TRPC4 allosteric potentiator project, cell-based, HEK293 mu-opioid receptor line (AID 449724);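 note: HEK293 cells carrying mu-opioid receptor only with no TRPC4 channel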
Details: Fluo-4 calcium flux, at 10 µM, compound added before EC20 DAMGO stimulus; stronger effect = higher value

| SMILES | outcome | activation |
| --- | --- | --- |
| COc1ccc(C(CNC(=O)COc2ccccc2OC)N(C)C)cc1OC (centres undefined) | inactive |  |
| COc1ccc(C(CNC(=O)CCOc2ccccc2)N(C)C)cc1 (centres undefined) | inactive |  |
| CN(C)C(CNc1ccc(C(F)(F)F)cn1)c1ccccc1 (centres undefined) | inactive |  |
| Fc1ccc(-n2cc(CNCCc3cccnc3)c(-c3ccccc3Cl)n2)cc1 | inactive |  |
| CCOC(=O)c1ccc(NC(=O)NCCc2cnc[nH]2)cc1 | inactive |  |
| CN1CCN(C(=O)c2cccn(Cc3c(Cl)cccc3Cl)c2=O)CC1 | inactive |  |
| Cc1sc2ncnc(NCC(c3ccccc3)N(C)C)c2c1C (centres undefined) | inactive |  |
| O=C(O)C1C2C=CC(C2)C1C(=O)N1CCN(C/C=C/c2ccccc2)CC1 (centres undefined) | inactive |  |
| CCCCN(CC)CCNC(=O)c1cc2c(-c3ccc(Cl)cc3)nn(C)c2s1 | inactive |  |
| O=C(Nc1ccncc1)c1ccc(Cl)c(S(=O)(=O)N2CCc3ccccc32)c1 | inactive |  |
| CC(=O)OCC[N+](C)(C)C | inactive |  |
| COc1ccc(CCN(C)C(=O)C2CCCN(C3CCN(Cc4ccccc4)CC3)C2)cc1OC (centres undefined) | inactive |  |
| Cc1cc(C)cc(NC(=S)N2CCN(c3ncc(C(F)(F)F)cc3Cl)CC2)c1 | inactive |  |
| COc1ccc(C(CNC(=O)Cc2ccc(-c3ccccc3)cc2)N(C)C)cc1 (centres undefined) | inactive |  |
| O=c1c(Cc2ccccc2)c(O)ccn1CCc1cnc[nH]1 | inactive |  |
| COc1ccc(C(=O)NNC(=S)NC(=O)c2cccs2)cc1 | inactive |  |
| CCC(=O)NC(C)C(c1cccs1)N1CCN(c2ccccc2)CC1 (centres undefined) | inactive |  |
| NCCCNC(=O)c1cc2ccccc2[nH]1 | inactive |  |
| Cn1c2ccccc2c(=O)c2c(=O)n(C3CCCCC3)c(-c3ccco3)nc21 | inactive |  |
| COc1ccc(-n2c3c(cc(C(=O)NNc4ccccc4)c2=O)C(=O)CC(C)(C)C3)cc1 | inactive |  |

| SMILES | outcome | activation |
| --- | --- | --- |
| O=C(c1sc2ccccc2c1Cl)N(Cc1ccccc1)C1CCS(=O)(=O)C1 (centres undefined) | inactive |  |
| CN(C)C(CNC(=S)Nc1ccc(Cl)cc1)c1cccnc1 (centres undefined) | inactive |  |
| O=C1/C(=C\c2cc([N+](=O)[O-])ccc2O)SC(=S)N1Cc1ccc(Cl)cc1 |  | 5450% (active) |
| Cc1ccc(C(=O)NNC(=S)NC(=O)COc2ccccc2)cc1 | inactive |  |
| CCCCCc1c(O)nc(SCCN(C)C)[nH]c1=O | inactive |  |
| CC1CC(C)CN(CCCNS(=O)(=O)c2cc(Br)cc3c2N(C(=O)C2CC2)CC3)C1 (centres undefined) | inactive |  |
| CN1C2C=C(N(CCc3ccccc3)C(=O)c3ccc(Cl)cc3)CC1CC2 (centres undefined) | inactive |  |
| Cc1ccccc1C(=O)NNC(=S)NC(=O)COc1ccccc1 | inactive |  |
| CCOC(=O)C1(CC2CCCCO2)CCN(Cc2cc(F)ccc2-n2cccn2)CC1 (centres undefined) | inactive |  |
| Cc1ccc(NC(=O)CCN2CCC(Cc3ccccc3)CC2)cc1 | inactive |  |
| CCCn1ncc(CN2CCC(n3nccc3NC(=O)CCc3ccccc3)CC2)c1C | inactive |  |
| Cc1sc2ncnc(NCC(c3ccco3)N(C)C)c2c1C (centres undefined) | inactive |  |
| CCCN(CCC)CCNC(=O)CCC(=O)Nc1ccc2nc(N3CCOCC3)cc(C)c2c1 | inactive |  |
| CCN1CCN(c2c(Cl)cccc2NC(=O)c2ccc([N+](=O)[O-])cc2)CC1 | inactive |  |
| CN1CCN(c2ccc(NC(=O)c3ccc(-c4cccc([N+](=O)[O-])c4)o3)cc2)CC1 | inactive |  |
| OCCC1CN(Cc2ccccc2-c2ccco2)CCN1Cc1ccccc1 (centres undefined) | inactive |  |
| CN(C)C(CNC(=O)NC1CCCCC1)c1cccnc1 (centres undefined) | inactive |  |
| O=C1S/C(=C\c2ccc(N3CCOCC3)o2)C(=O)N1Cc1c(F)cccc1Cl | inactive |  |
| COCCCn1c(N)c(-c2nc3ccccc3n2C)c2nc3ccccc3nc21 | inactive |  |
